Measured values taken from PubChem BioAssay AID1159580 (chemical genetic matrix, 2015).
Screen size: about 5,500 compounds; about 2,000 (36%) were called active. Not shown: some 18% with an inconclusive outcome. Rule as the data show it: active = normalized growth mostly below about 0.91 (no sharp cut-off); inconclusive = no clear call, values can overlap the other calls; inactive = mostly above about 0.92. Some of the results follow.

Assay: chemical genetic growth profiling, strain panel (AID 1159580);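 also: tested at 20 µM; growth read once vehicle control cultures reached saturation at 30 °C; 1 = growth at the plate median or of vehicle wells; lower values mean less growth of the strain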
Details: growth OD

Measured: normalized growth

O=C1C=CC2=C3c4cc(O)c(O)cc4C[C@@]3(O)COC2=C1
inactive: S. cerevisiae deletion strains, locus YJR066W, strain TOR1, active compounds read low 0.935 | S. cerevisiae deletion strains, locus YKL009W, strain mrt4, active compounds read low 1.01 | S. cerevisiae deletion strains, locus YKL068W, active compounds read low 1.01 | S. cerevisiae deletion strains, locus YKL085W, strain MDH1 (second series), active compounds read low 1.01 | S. cerevisiae deletion strains, locus YKL085W, strain MDH1, active compounds read low 1.01 | S. cerevisiae deletion strains, locus YKL160W, strain elf1, active compounds read low 0.953 | S. cerevisiae deletion strains, locus YKR001C, strain vps1, active compounds read low 1.02 | S. cerevisiae deletion strains, locus YKR026C, strain gcn3, active compounds read low 0.983 | S. cerevisiae deletion strains, locus YKR091W, strain srl3, active compounds read low 0.97 | S. cerevisiae deletion strains, locus YLL001W, strain dnm1, active compounds read low 0.976 | S. cerevisiae deletion strains, locus YLL026W, active compounds read low 0.986 | S. cerevisiae deletion strains, locus YLL041C, strain sdh2, active compounds read low 0.976 | S. cerevisiae deletion strains, locus YLR027C, strain aat2, active compounds read low 0.979 | S. cerevisiae deletion strains, locus YLR039C, strain RIC1, active compounds read low 1.07 | S. cerevisiae deletion strains, locus YLR058C, strain SHM2, active compounds read low 0.997 | S. cerevisiae deletion strains, locus YLR102C, strain apc9, active compounds read low 0.992 | S. cerevisiae deletion strains, locus YLR113W, strain HOG1, active compounds read low 1.08 | S. cerevisiae deletion strains, locus YLR221C, strain rsa3, active compounds read low 0.991 | S. cerevisiae deletion strains, locus YLR258W, strain gsy2, active compounds read low 0.971 | S. cerevisiae deletion strains, locus YLR262C, strain YPT6 (second series), active compounds read low 0.976 | S. cerevisiae deletion strains, locus YLR262C, strain YPT6, active compounds read low 1.08 | S. cerevisiae deletion strains, locus YLR268W, strain sec22, active compounds read low 1.03 | S. cerevisiae deletion strains, locus YLR320W, strain mms22, active compounds read low 0.995 | S. cerevisiae deletion strains, locus YLR342W, strain FKS1, active compounds read low 0.985 | S. cerevisiae deletion strains, locus YLR357W, strain rsc2, active compounds read low 0.912 | S. cerevisiae deletion strains, locus YLR370C, strain arc18, active compounds read low 0.987 | S. cerevisiae deletion strains, locus YLR371W, strain rom2, active compounds read low 0.989 | S. cerevisiae deletion strains, locus YLR384C, strain iki3, active compounds read low 0.971 | S. cerevisiae deletion strains, locus YLR418C, strain cdc73, active compounds read low 0.991 | S. cerevisiae deletion strains, locus YML016C, strain PPZ1, active compounds read low 0.996 | S. cerevisiae deletion strains, locus YML032C, strain rad52, active compounds read low 1.02 | S. cerevisiae deletion strains, locus YML120C, strain ndi1, active compounds read low 0.983 | S. cerevisiae deletion strains, locus YML124C, strain tub3, active compounds read low 1 | S. cerevisiae deletion strains, locus YMR058W, strain fet3, active compounds read low 0.941 | S. cerevisiae deletion strains, locus YMR078C, strain ctf18, active compounds read low 0.996 | S. cerevisiae deletion strains, locus YMR125W, strain sto1, active compounds read low 0.954 | S. cerevisiae deletion strains, locus YMR129W, active compounds read low 1 | S. cerevisiae deletion strains, locus YMR205C, strain PFK2, active compounds read low 0.98 | S. cerevisiae deletion strains, locus YMR223W, strain ubp8, active compounds read low 0.975 | S. cerevisiae deletion strains, locus YMR231W, strain pep5, active compounds read low 0.957 | S. cerevisiae deletion strains, locus YMR307W, strain GAS1, active compounds read low 0.991 | S. cerevisiae deletion strains, locus YNL067W, strain RPL9B, active compounds read low 0.994 | S. cerevisiae deletion strains, locus YNL071W, strain lat1, active compounds read low 0.982 | S. cerevisiae deletion strains, locus YNL128W, strain TEP1, active compounds read low 0.998 | S. cerevisiae deletion strains, locus YNL153C, strain GIM3, active compounds read low 0.963 | S. cerevisiae deletion strains, locus YNL183C, strain NPR1, active compounds read low 0.971 | S. cerevisiae deletion strains, locus YNL209W, strain ssb2, active compounds read low 0.987 | S. cerevisiae deletion strains, locus YNL233W, strain BNI4, active compounds read low 0.992 | S. cerevisiae deletion strains, locus YNL248C, strain rpa49, active compounds read low 0.969 | S. cerevisiae deletion strains, locus YNL250W, strain rad50, active compounds read low 0.954 | S. cerevisiae deletion strains, locus YNL271C, strain bni1, active compounds read low 0.982 | S. cerevisiae deletion strains, locus YNL298W, strain CLA4, active compounds read low 0.996 | S. cerevisiae deletion strains, locus YNL307C, strain MCK1, active compounds read low 1 | S. cerevisiae deletion strains, locus YNL322C, strain KRE1 (second series), active compounds read low 0.971 | S. cerevisiae deletion strains, locus YNL322C, strain KRE1, active compounds read low 1.01 | S. cerevisiae deletion strains, locus YNR049C, strain mso1, active compounds read low 0.977 | S. cerevisiae deletion strains, locus YNR052C, strain pop2, active compounds read low 0.967 | S. cerevisiae deletion strains, locus YOL012C, strain htz1 0.978 | S. cerevisiae deletion strains, locus YOL147C, strain pex11, active compounds read low 0.998 | S. cerevisiae deletion strains, locus YOR001W, strain rrp6, active compounds read low 0.968 | S. cerevisiae deletion strains, locus YOR061W, strain CKA2, active compounds read low 1.01 | S. cerevisiae deletion strains, locus YOR069W, strain VPS5, active compounds read low 0.993 | S. cerevisiae deletion strains, locus YOR070C, strain gyp1, active compounds read low 0.967 | S. cerevisiae deletion strains, locus YOR080W, strain dia2, active compounds read low 0.979 | S. cerevisiae deletion strains, locus YOR083W, strain WHI5, active compounds read low 0.959 | S. cerevisiae deletion strains, locus YOR106W, strain vam3, active compounds read low 0.931 | S. cerevisiae deletion strains, locus YOR136W, strain idh2, active compounds read low 0.998 | S. cerevisiae deletion strains, locus YOR144C, strain elg1, active compounds read low 1.01 | S. cerevisiae deletion strains, locus YOR184W, strain ser1, active compounds read low 1.08 | S. cerevisiae deletion strains, locus YOR231W, strain MKK1, active compounds read low 1.02 | S. cerevisiae deletion strains, locus YOR265W, strain rbl2, active compounds read low 0.986 | S. cerevisiae deletion strains, locus YOR270C, strain vph1, active compounds read low 1.01 | S. cerevisiae deletion strains, locus YOR290C, strain snf2, active compounds read low 0.946 | S. cerevisiae deletion strains, locus YOR316C, strain cot1, active compounds read low 1 | S. cerevisiae deletion strains, locus YPL051W, strain arl3, active compounds read low 0.968 | S. cerevisiae deletion strains, locus YPL055C, strain LGE1, active compounds read low 1.04 | S. cerevisiae deletion strains, locus YPL078C, strain atp4, active compounds read low 0.992 | S. cerevisiae deletion strains, locus YPL106C, strain sse1, active compounds read low 0.944 | S. cerevisiae deletion strains, locus YPL240C, strain hsp82, active compounds read low 0.99 | S. cerevisiae deletion strains, locus YPL241C, strain CIN2, active compounds read low 1.01 | S. cerevisiae deletion strains, locus YPL256C, strain CLN2, active compounds read low 1 | S. cerevisiae deletion strains, locus YPR119W, strain clb2, active compounds read low 0.996 | S. cerevisiae deletion strains, locus YPR141C, strain kar3, active compounds read low 0.993 | S. cerevisiae deletion strains, locus YPR163C, strain tif3, active compounds read low 1 | S. cerevisiae deletion strains, locus YPR167C, strain met16, active compounds read low 0.978 | S. cerevisiae deletion strains, strain wtn01, active compounds read low 1.03 | S. cerevisiae strains, strain wild type, active compounds read low 1.03
